Screening results as filed in PubChem BioAssay.
Rin1-Abl PPI inh = inhibitors of Rin1-Abl protein binding, primary screen, biochemical, TR-FRET; Tyrosine-protein kinase ABL1 (Homo sapiens) + Ras and Rab interactor 1 (Homo sapiens), …; AID 588664, 2011; inhibition, % at 7.35 µM; 0.4% of 360,000 active; in the data active = inhibition above about 5%, passing the limit was not always enough
Target sequence (P00519 whole entry, looked up): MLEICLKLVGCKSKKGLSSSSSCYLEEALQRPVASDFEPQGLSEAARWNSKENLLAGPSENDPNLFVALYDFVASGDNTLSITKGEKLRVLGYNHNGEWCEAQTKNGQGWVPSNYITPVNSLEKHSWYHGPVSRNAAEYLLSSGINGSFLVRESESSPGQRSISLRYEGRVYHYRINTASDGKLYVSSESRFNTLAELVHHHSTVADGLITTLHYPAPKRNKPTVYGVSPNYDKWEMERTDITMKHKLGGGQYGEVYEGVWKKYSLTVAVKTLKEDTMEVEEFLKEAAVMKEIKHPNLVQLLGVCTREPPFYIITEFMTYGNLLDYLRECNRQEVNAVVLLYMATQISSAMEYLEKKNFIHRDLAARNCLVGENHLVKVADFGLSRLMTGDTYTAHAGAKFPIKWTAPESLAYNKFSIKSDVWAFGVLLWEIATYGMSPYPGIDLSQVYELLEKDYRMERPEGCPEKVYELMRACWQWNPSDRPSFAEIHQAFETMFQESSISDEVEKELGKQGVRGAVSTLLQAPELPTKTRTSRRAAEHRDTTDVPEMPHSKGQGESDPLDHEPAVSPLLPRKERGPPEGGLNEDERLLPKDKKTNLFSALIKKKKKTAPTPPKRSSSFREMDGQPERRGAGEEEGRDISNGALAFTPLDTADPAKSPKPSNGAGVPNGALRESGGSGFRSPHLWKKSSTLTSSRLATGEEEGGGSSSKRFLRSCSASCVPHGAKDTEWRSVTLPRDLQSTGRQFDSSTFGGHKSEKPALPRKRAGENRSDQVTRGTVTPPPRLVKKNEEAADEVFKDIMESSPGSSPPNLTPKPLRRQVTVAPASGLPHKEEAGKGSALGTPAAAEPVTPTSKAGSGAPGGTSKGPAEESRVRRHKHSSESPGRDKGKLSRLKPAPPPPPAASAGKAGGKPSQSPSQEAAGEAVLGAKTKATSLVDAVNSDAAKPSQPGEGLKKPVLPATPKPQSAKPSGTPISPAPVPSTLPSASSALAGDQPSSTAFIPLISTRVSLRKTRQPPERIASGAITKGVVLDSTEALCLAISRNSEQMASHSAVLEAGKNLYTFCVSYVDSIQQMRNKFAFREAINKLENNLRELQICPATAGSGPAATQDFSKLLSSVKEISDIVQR
Target sequence (Q13671 whole entry, looked up): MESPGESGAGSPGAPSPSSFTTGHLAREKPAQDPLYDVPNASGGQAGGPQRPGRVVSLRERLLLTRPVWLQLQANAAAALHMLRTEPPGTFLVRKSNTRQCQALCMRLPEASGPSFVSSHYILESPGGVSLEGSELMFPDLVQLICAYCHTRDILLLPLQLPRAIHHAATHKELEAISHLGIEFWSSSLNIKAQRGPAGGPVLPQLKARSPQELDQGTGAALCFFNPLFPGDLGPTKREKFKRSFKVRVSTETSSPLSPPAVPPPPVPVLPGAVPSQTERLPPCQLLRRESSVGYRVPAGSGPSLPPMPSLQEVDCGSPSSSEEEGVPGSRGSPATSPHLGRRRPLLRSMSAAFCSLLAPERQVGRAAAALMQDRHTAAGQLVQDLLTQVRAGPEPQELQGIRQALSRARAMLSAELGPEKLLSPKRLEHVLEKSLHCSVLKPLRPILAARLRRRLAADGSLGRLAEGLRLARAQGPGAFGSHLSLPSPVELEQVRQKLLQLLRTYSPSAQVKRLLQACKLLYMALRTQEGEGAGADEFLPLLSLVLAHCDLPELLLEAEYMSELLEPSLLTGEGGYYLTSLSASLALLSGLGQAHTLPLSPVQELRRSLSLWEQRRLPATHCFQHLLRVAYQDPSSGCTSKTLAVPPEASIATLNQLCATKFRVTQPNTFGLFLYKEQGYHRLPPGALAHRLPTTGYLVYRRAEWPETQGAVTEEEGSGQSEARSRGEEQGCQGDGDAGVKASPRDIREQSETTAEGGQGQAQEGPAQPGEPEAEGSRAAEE
pPAFAH FP inh = pPAFAH enzyme inhibitors, primary screen, biochemical, fluorescence polarization, human | recombinant pPAFAH, FP-rhodamine probe fluorescence polarization | inhibition, % at 3.39 µM | 1.5% of 330,000 active;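 active = inhibition above the mean inhibition across the screen plus 3 SD, cut at about 25% in these data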;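 note: inhibitors block binding of the rhodamine activity-based probe so polarization drops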
PAFAH2 FP inh = PAFAH2 enzyme inhibitors, primary screen, biochemical, fluorescence polarization, human; Platelet-activating factor acetylhydrolase 2, cytoplasmic (Homo sapiens), Q99487; recombinant PAFAH2, FP-rhodamine activity probe; inhibition, % at 3.39 µM; 0.99% of 340,000 active;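 active = inhibition above the mean over all tested compounds plus 3 SD, cut at about 30% in these data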;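 note: inhibitors block probe labeling of enzyme so polarization drops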
E coli Lon inh = inhibitors of E. coli Lon protease, primary screen, biochemical, fluorescence polarization; AID 602123, 2011; P0A9M0; purified E. coli Lon protease; 0.42% of 360,000 active; inhibition, % at 7.94 µM; in the data active = inhibition above about 13%, passing the limit was not always enough
PAFAH1B3 inh = PAFAH1B3 enzyme inhibitors, primary screen, biochemical, fluorescence polarization, human. Platelet-activating factor acetylhydrolase IB subunit alpha1 (Homo sapiens), Q15102. recombinant PAFAH1B3, FP-rhodamine probe. inhibition, % at 3.39 µM. 0.28% of 340,000 active;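 active = inhibition above the screen-wide average of all tested compounds plus 3 SD, cut at about 25% in these data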
PAFAH1B2 inh = PAFAH1B2 enzyme inhibitors, primary screen, biochemical, fluorescence polarization, human | Platelet-activating factor acetylhydrolase IB subunit alpha2 (Homo sapiens), P68402 | recombinant PAFAH1B2, FP-rhodamine activity probe | 1.2% of 340,000 active | inhibition, % at 3.39 µM;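 active = inhibition above the mean of all tested compounds plus 3 SD, cut at about 24% in these data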
A number is an active result; i = inactive; nt = no result given. Rows were chosen to be rich in hits. Some 3.1% of all compounds tested hit in one or more screens of this group.

SMILES	Rin1-Abl PPI inh	pPAFAH FP inh	PAFAH2 FP inh	E coli Lon inh	PAFAH1B3 inh	PAFAH1B2 inh
O=C(NCCSc1ccc(Br)cc1)c1ccc2nc[nH]c2c1	i	30	i	i	i	47
CCCCNC(=O)CCSc1ccc(C)cc1	i	i	i	i	i	i
COc1ccc(CCNC(=O)c2nnc(Cc3ccc(Cl)cc3)o2)cc1OC	i	28	i	i	i	i
CCC(C)c1c(N)n(S(=O)(=O)c2ccc(C)cc2)oc1=O (stereo unspecified)	i	nt	i	i	i	42
Cc1ccc(C)c(S(=O)(=O)N2CCN(C(=O)CCNS(=O)(=O)c3ccc(C)c(C)c3)CC2)c1	i	27	i	i	i	i
COc1ccc2c(c1)c(CC(=O)OCC(N)=O)c(C)n2C(=O)c1ccc(Cl)cc1	i	25	i	i	i	i
CCCCC(=O)N(Cc1ccc2c(c1)OCO2)Cc1nc2ccccc2c(=O)[nH]1	i	i	i	i	i	i
O=C1NC[C@@H](c2ccccc2)OC(=O)[C@@H](Cc2ccc(F)cc2)C/C=C\C[C@@H]1CC(=O)N(CCO)Cc1ccccc1	i	26	i	i	i	64
Cc1ccc(CNC(=O)Nc2ccc(Cl)cc2)cc1	i	i	i	i	i	65
O=C(O)C1OC(C(=O)O)C(C(=O)O)C1C(=O)O (stereo unspecified)	i	nt	i	i	i	i
CN(C)C1(CNC(=O)c2cccc(S(=O)(=O)NCc3ccccc3)c2)CCCCC1	i	i	i	i	i	i
COc1ccccc1C/C(N)=N/OC(=O)COc1cccc(C)c1C	i	i	i	i	i	i
COC/C=C/C1=CC2=CC(=O)C(C)(O)C(=O)C2=CO1 (stereo unspecified)	nt	48.1	nt	nt	nt	nt
CCN1C(=O)/C(=C\c2ccc(-c3ccc([N+](=O)[O-])cc3OC)o2)SC1=Nc1cccc(C(=O)O)c1	i	nt	i	i	i	24
Cc1cccc(C)c1NC(=O)c1cc(S(=O)(=O)N2CCOCC2)cn1C	i	i	i	i	i	i
O=C(COC(=O)/C=C/c1ccc(F)cc1)Nc1cc(C(F)(F)F)ccc1N1CCOCC1	i	i	i	i	i	i
CCC(OC(=O)c1nsc(Cl)c1Cl)C(=O)NCc1ccco1 (stereo unspecified)	i	27	i	i	i	i
O=C1OC(C(=O)Nc2ccccc2)Cc2ccccc21 (stereo unspecified)	i	25	49	i	i	i
O=C(CCC(=O)NNC(=O)COc1ccc(Br)cc1Br)NCc1ccccc1	i	27	nt	i	nt	nt
COC(=O)CCC/C=C1/SCC(NC(=O)c2ccccc2)C1=O (stereo unspecified)	i	26	i	i	i	i
COc1ccc2cc(C(=O)N3CCCC(Nc4ccc(F)cc4)C3)n(C)c2c1 (stereo unspecified)	i	i	i	i	i	i
CCCNC(=O)c1ccc2c(=O)c(O)c(C)[nH]c2c1	i	i	i	i	i	i
Cc1[nH]c2c(C)cccc2c1CCNC(=O)c1ccc2c(c1[N+](=O)[O-])C(=O)c1ccccc1C2=O	i	i	i	i	40	i
CC(OCC(O)CN(C)Cc1nc2ccccc2c(=O)[nH]1)c1ccc(Cl)cc1 (stereo unspecified)	i	i	i	i	i	28
Cc1noc(C)c1-c1ccc(C(=O)Nc2ccc(C(C)C)cc2)c2occc12	i	nt	nt	i	nt	nt
SMILES	Rin1-Abl PPI inh	pPAFAH FP inh	PAFAH2 FP inh	E coli Lon inh	PAFAH1B3 inh	PAFAH1B2 inh
CC(=O)N1CCc2cc(S(=O)(=O)NCCCN3CCC(C)CC3)ccc21	i	i	i	i	i	i
CCCNC(=O)c1cc(C2CCCCN2C(=O)c2ccccc2)on1 (stereo unspecified)	i	nt	nt	i	nt	nt
Cc1cccc(NS(=O)(=O)c2cc(C(=O)NCCC3=CCCCC3)ccc2Cl)c1	i	i	i	i	i	25
Cc1ccccc1-c1nn[nH]n1	i	i	i	i	i	i
Cc1ccc(S(=O)(=O)NNC(=O)C(=O)NNS(=O)(=O)c2ccc(C)cc2)cc1	i	i	i	i	i	28
Cc1ccc(C(=O)NNC(=O)c2ccc3ccccc3c2O)cc1	i	i	i	i	i	i
CCS(=O)(=O)N1Cc2ccccc2CC1C(=O)Nc1cccc(S(=O)(=O)N(C)C)c1 (stereo unspecified)	i	i	i	i	i	i
COc1ccc(OC)c(C2C3=C(CC(C)(C)CC3=O)Nc3nnnn32)c1 (stereo unspecified)	i	29	i	i	i	i
O=C(O)CCN1C(=O)C2C3C=CC(C3)C2C1=O (stereo unspecified)	i	i	i	i	i	i
N#CC1=C2CCCCC2(O)NC1=O (stereo unspecified)	i	nt	nt	i	nt	nt
N=c1c(S(=O)(=O)c2ccc(Br)cc2)cc2c(=O)n3ccccc3nc2n1CCN1CCOCC1	i	nt	i	i	i	41
CC(C)(C)c1ccc(CSc2ccc(S(=O)(=O)N3CCOCC3)cn2)cc1	i	i	i	i	i	i
Cc1ccc(-c2ccc(/C=N/N3C(=O)C4C5C=CC(CC5)C4C3=O)o2)c([N+](=O)[O-])c1 (stereo unspecified)	i	25	i	i	i	i
Cc1ccccc1C(=O)N1CCN(c2ccc(NC(=O)CSc3ccc(Cl)cc3)cc2)CC1	i	i	i	i	i	31
COc1cc(NC(=O)CN(c2cc(C)cc(C)c2)S(=O)(=O)c2c(C)[nH]c(=O)[nH]c2=O)cc(OC)c1	i	25	i	i	i	i
COC(=O)c1ccc(Cn2nc(-c3cc(C)ccc3C)ccc2=O)cc1	i	nt	i	i	i	i
Cc1cccc(CCNS(=O)(=O)c2cc3c(cc2C)NC(=O)CO3)c1	i	i	i	i	i	i
Cc1ccc(-n2c(Cl)c(Cl)nc(Cl)c2=O)cc1	i	i	i	i	i	i
Cc1ccc(Sc2ncccc2C(=O)N(C)Cc2cccs2)c(C)c1	i	i	i	i	i	i
O=c1[nH]c2c(s1)C(c1ccc(O)cc1)C1C3CCC(C3)C1S2 (stereo unspecified)	i	i	i	i	i	27
Cc1cc(C(C)(C)C)cc(C)c1C[n+]1ccc2ccccc2c1	i	i	i	i	i	i
COc1ccc(S(=O)(=O)Nc2ccccc2OC)cc1N=Nc1c(O)[nH]c(=S)[nH]c1=O	i	26	i	i	i	i
O=c1cc(-c2ccc(O)c(O)c2)oc2cc(O)cc(O)c12	i	i	i	i	39	34
CCOC(=O)c1ccc(NC(=O)COc2ccc(CNCCO)cc2OCC)cc1	i	i	i	i	i	i
Cc1cc(Br)cc(Br)c1OCC(=O)NNC(=O)CCC(=O)NCc1ccccc1	i	nt	i	i	i	i
COc1cccc(/C=N/Nc2snc(SC)c2C#N)c1O	i	29	33	i	i	i
CCOc1ccc(OC(=O)NC(c2ccccc2)C(Cl)(Cl)Cl)cc1 (stereo unspecified)	i	i	i	i	i	26
O=C(COC(=O)c1sc2ccccc2c1Cl)NC1CCCCC1	i	31	i	i	i	i
